Source: PubChem BioAssay (NCATS)
“And” between values parts separate entries of the source, which are not always exact repeats. Equal entries are not always repeated. Records with an inconclusive call do not appear. The source made the active and inactive calls. Unless noted, calls follow the shape of the dose curve; as a rule, active = well fitted curve in the direction sought with a large enough effect; inconclusive = small, poorly fitted or top-dose-only effect, or another doubt; inactive = no such curve, though single readings can be large; an effect the other way counts as inactive or inconclusive.

What was measured:
[1] = Cell Viability - HepG2 (AID 433; calls by dose curve;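 also: potency is read from the fitted curve at half-maximal effect; potency for ATP loss meaning cytotoxicity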); conditions: qHTS
How it was run: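 In this qHTS format, a 40 h, 37 °C compound incubation of HepG2 cells in complete medium precedes a 20 min CellTiter-Glo step at room temperature. Tamoxifen and doxorubicin serve as positive controls; Hill-equation fits yield AC50.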

[2] = Cell Viability - MRC5 (AID 434; calls by dose curve;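 also: potency is read from the fitted curve at half-maximal effect; potency reflects cytotoxicity seen as loss of intracellular ATP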); conditions: MRC5 lung fibroblast viability, qHTS
How it was run: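 MRC5 normal human lung fibroblasts, 1500 cells/well, exposed to compound for 40 hr at 37 C. Cellular ATP was read by CellTiter-Glo luminescence; data normalized to DMSO and 100 uM tamoxifen, with AC50 from Hill fits.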

[3] = target: Mitogen-activated protein kinase 10 (Mus musculus) (UniProt Q61831); test: JNK3 AlphaScreen Assay (AID 530; active = well fitted curve in either direction with a large enough effect, not every such curve was filed as active;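 also: kinase came from lysate of stimulated human HepG2 cells; signal reports phosphorylation of biotinylated GST-cJun 1-79 at Ser73 with 10 µM ATP; % is scaled to controls: 0 for no effect and ±100 for the full control effect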); conditions: JNK3 lysate, c-Jun phosphorylation; series mostly up to 57.1 µM
How it was run: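 Pre-activated (IL-1β/TNFα) JNK3 in HepG2 lysates phosphorylates biotin-GST-cJun(1-79), 10 uM ATP; anti-phospho-cJun(Ser73) AlphaScreen read at room temperature, pH 7.6 Tris buffer. Compounds pre-incubated 15 min as titrations.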

[4] = Cell Viability - NIH 3T3 (AID 541); conditions: NIH 3T3 cell viability, qHTS; activity change, negative = cytotoxicity: at 92.2 µM (top of the series);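 also: plate controls were DMSO alone for no effect and tamoxifen positive control for full effect; nearly all actives have a fitted effect of over 25% in size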
How it was run: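 Luminescent ATP signal (CellTiter-Glo) served as the viability read-out after NIH 3T3 cells were exposed to compounds over a concentration range for 40 hr at 37 °C. Hill-equation modelling of concentration-response data gave AC50.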

[5] = Cell Viability - HUV-EC-C (AID 542); conditions: HUV-EC-C endothelial cell viability, qHTS; series mostly up to 92.2 µM; also: % is scaled to controls: 0 for no effect and ±100 for the full control effect; nearly all actives have a fitted effect of over 35% in size
How it was run: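 qHTS cytotoxicity: HUV-EC-C, 1000 cells/well, 5 hr settle, compound 40 hr 37 °C, CellTiter-Glo, luminescence. AC50 via Hill equation.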

[6] = Cell Viability - SH-SY5Y (AID 544); conditions: SH-SY5Y neuroblastoma cell viability; viability change, negative = cytotoxic: at 92.2 µM (top of the series); also: nearly all actives have a fitted effect of over 55% in size
How it was run: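 Luminescent ATP read-out (CellTiter-Glo) measures loss of viable SH-SY5Y neuroblastoma cells after 40 hr compound exposure at 37 °C. AC50 values derive from standard Hill modelling of qHTS concentration-response data.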

[7] = Cell Viability - Renal Proximal Tubule (AID 545); conditions: renal proximal tubule cells viability; at 91.7 µM (top of the series), primary cells of rat origin unless noted; also: nearly all actives have a fitted effect of over 40% in size
How it was run: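 In this qHTS format, normal rat kidney-derived proximal tubule cells in complete culture medium receive compound titrations, then sit 40 hours at 37 °C before luciferase-based ATP quantitation; potency is reported as AC50 from concentration-response curves.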

[8] = Cell Viability - Mesenchymal (AID 546); conditions: mesenchymal cells viability, qHTS; series mostly up to 91.7 µM;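 also: cells exposed to compound for 40 hours before reading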
How it was run: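 Human kidney mesenchymal cells from normal renal glomeruli, 1000 cells/well, rested 5 hr at 37 °C, then treated 40 hr at 37 °C in complete medium. Cellular ATP read by CellTiter-Glo luminescence; AC50 from Hill-equation fits.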

[9] = Cellular Toxicity (caspase-3) Jurkat (AID 655); conditions: Jurkat caspase-3 activation, luminescence, DMSO = 0%, tamoxifen = 100%; at 92.2 µM (top of the series);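 also: cells exposed to compound for 16 h at 37 °C before reading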
How it was run: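 qHTS in human Jurkat T-cell leukemia line: 16 hr compound treatment at 37 °C, caspase-3/7 activity measured by Caspase-Glo luminescence. AC50 derived from Hill equation.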

[10] = Cellular Toxicity (caspase-3) HUV-EC-C (AID 656); conditions: HUV-EC-C cells, caspase-3 activation (apoptosis), vehicle = 0, 100 µM tamoxifen = 100%; series mostly up to 92.2 µM
How it was run: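 Concentration-dependent caspase 3/7 induction was assessed in HUV-EC-C cells exposed for 16 hours. Data scaled between DMSO and tamoxifen (100 uM) controls.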

[11] = Cellular Toxicity (caspase-3) SHSY5Y (AID 657); conditions: SH-SY5Y caspase-3 activation, DMSO zero, 10 µM staurosporine = 100%; series mostly up to 91.7 µM
How it was run: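 Readout: caspase-cleaved peptide-aminoluciferin substrate driving luciferase light in SH-SY5Y neuroblastoma cells after 16 h treatment. Response normalized to DMSO and 10 uM staurosporine controls.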

[12] = Cellular Toxicity (caspase-3) BJ (AID 658); conditions: BJ fibroblasts, luminescence, normalized: DMSO 0%, staurosporine 100%; series mostly up to 91.7 µM
How it was run: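 BJ human foreskin fibroblasts, 1000 cells/well, treated 16 hours at 37 °C in complete medium; caspase 3/7 activity by Caspase-Glo luminescence after 1 hr at room temperature. Normalized to DMSO and 10 uM staurosporine; AC50 from Hill fits.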

[13] = Cellular Toxicity (caspase-3) MRC-5 (AID 659); conditions: MRC-5 cells, luminescence, normalized: DMSO 0%, 10 µM staurosporine 100%; series mostly up to 91.7 µM
How it was run: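 MRC-5 human normal lung fibroblasts, 1500 cells/well, treated 16 h at 37 °C in complete medium. Caspase 3/7 measured by Caspase-Glo luminescence after 1 h at room temperature. Normalized to DMSO and 10 uM staurosporine; AC50 from Hill fit.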

[14] = Cellular Toxicity (caspase-3) SK-N-SH (AID 661); conditions: SK-N-SH caspase-3 activation, qHTS, DMSO as zero, staurosporine as full; series mostly up to 91.7 µM
How it was run: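 Human neuroblastoma SK-N-SH, 1500 cells/well, 5 hr pre-incubation, then compound 16 hr, 37 °C. Caspase-Glo 3/7 reagent, 1 hr RT, luminescence. Norm. to DMSO/10 uM staurosporine; Hill-fit AC50.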

[15] = Cellular Toxicity (caspase-3) H-4-II-E (AID 663); conditions: H-4-II-E rat hepatoma, scaled: DMSO 0%, 100 µM tamoxifen 100%; series mostly up to 92.2 µM;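 also: cells exposed to compound for 16 hr before readout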
How it was run: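 Rat hepatoma H-4-II-E cells (1500/well) plated 5 hr, then exposed to compound titrations for 16 hr at 37 °C. Caspase-Glo 3/7 luminescence read after 20 min at RT; data normalized to DMSO and 100 uM tamoxifen, AC50 from Hill fits.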

[16] = Cellular Toxicity (caspase-3) N2a (AID 665); conditions: N2a cells, luminescence, normalized: DMSO 0%, 10 µM staurosporine 100%; at 92.2 µM (top of the series);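 also: compound exposure lasted 16 h at 37 °C before readout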
How it was run: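 N2a cells, 1500/well, 5 h settle at 37 °C; cpd 16 h, 37 °C; Caspase-Glo 3/7, 1 h RT; luminescence. Norm: DMSO = 0, 10 uM staurosporine = 100%. AC50, Hill fit.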

[17] = target: Cytochrome P450 3A4 (Homo sapiens) (UniProt P08684); test: qHTS Assay for Inhibitors and Substrates of Cytochrome P450 3A4 (AID 884); conditions: recombinant CYP3A4, Luciferin-PPXE luminescence; series mostly up to 57.1 µM; also: % is scaled to controls: 0 for no effect and ±100 for the full control effect; nearly all actives have a fitted effect of over 50% in size
How it was run: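 20 nM human CYP3A4 with 25 uM Luciferin-PPXE (at KM) in 200 mM KPO4, preincubated 10 min with compound; NADPH regeneration started a 60 min RT reaction. Luciferin detected by luminescence, normalized to 57 uM ketoconazole as full inhibition.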

[18] = qHTS Assay for Identification of Small Molecule Inducers of Hypoxia Response (AID 2120; active = well fitted curve in the direction sought with a large enough effect in the signal ratio, with a control signal flat, not every such curve was filed as active; the % refers to the signal ratio; also: 0% is about no effect); conditions: hypoxia response reporter cells, beta-lactamase ratio readout; series mostly up to 104 µM
How it was run: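 ME-180 HRE-bla cells plated in Opti-MEM/0.5% dialyzed FBS, rested 4-5 h, then dosed with compound titrations by pin tool. After 17 h at 37 degrees C, CCF4 dye loaded 2.5 h at RT; 460/530 nm ratio gave %Activity and AC50.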

[19] = qHTS assay for small molecule agonists of the antioxidant response element (ARE) signaling pathway measured by Nrf2-dependant transcriptional activity - cell viability counter screen (AID 720653; active = well fitted curve in the direction sought with a large enough effect in the repeat runs; an effect the other way counts as inactive or inconclusive; also: % is scaled to controls: 0 for no effect and ±100 for the full control effect); conditions: ARE-bla HepG2 viability, CellTiter-Glo ATP luminescence, 16 h; stronger effect = lower value
How it was run: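 ARE-bla HepG2 cells treated with compounds for 16 h at 37C; this counter screen measures viability as intracellular ATP by CellTiter-Glo luminescence after 30 min at room temperature.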

[20] = qHTS assay for cell viability of HEK293 cells (AID 743288); conditions: ATP luminescence (CellTiter-Glo), 18 h; max response: stronger effect = lower value; also: % is scaled to controls: 0 for no effect and ±100 for the full control effect; nearly all actives have a fitted effect of over 50% in size
How it was run: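 Luminescent ATP quantitation served as the viability read-out. Cells (parental HEK293, 2,000/well) received compounds after at least 5 h at 37 C and were exposed for 18 h before a 30 min room-temperature reagent step.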

Sequence of Cytochrome P450 3A4 (Homo sapiens) (P08684 whole entry, looked up): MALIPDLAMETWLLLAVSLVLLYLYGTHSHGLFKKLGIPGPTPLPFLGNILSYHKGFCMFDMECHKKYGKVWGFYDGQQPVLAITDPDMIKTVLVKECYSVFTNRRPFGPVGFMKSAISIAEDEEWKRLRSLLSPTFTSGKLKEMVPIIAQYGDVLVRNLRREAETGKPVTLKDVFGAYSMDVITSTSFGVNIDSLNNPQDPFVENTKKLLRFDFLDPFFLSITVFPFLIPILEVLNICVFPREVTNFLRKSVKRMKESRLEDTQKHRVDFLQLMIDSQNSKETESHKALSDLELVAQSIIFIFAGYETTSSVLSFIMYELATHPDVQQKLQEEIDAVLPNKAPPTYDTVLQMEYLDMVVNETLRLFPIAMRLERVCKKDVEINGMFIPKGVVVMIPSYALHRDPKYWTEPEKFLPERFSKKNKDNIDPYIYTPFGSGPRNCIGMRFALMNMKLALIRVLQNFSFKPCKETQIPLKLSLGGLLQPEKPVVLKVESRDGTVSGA

Cc1ccc2ccccc2c1
inactive: Potency [1] > 92 µM | Potency [2] > 92 µM | outcome [3] | activity change, negative = cytotoxicity [4] -11.3% | Potency [5] | Potency [6] | activity change, negative = cytotoxicity [7] -15.4% | outcome [8] | caspase-3 activation [9] 1.17% | outcome [10] | outcome [11] | outcome [12] | outcome [13] | outcome [14] | outcome [15] | caspase-3 activation [16] -4.52% | Potency [17] | outcome [18] | max response [19] -3.38% | max response [20] 2.28%

C=CCOC(C)=O
inactive: Potency [1] > 92 µM | Potency [2] > 92 µM | outcome [3] | activity change, negative = cytotoxicity [4] -5.94% | Potency [5] | Potency [6] | activity change, negative = cytotoxicity [7] -1.33% | outcome [8] | caspase-3 activation [9] 0.277% | outcome [10] | outcome [11] | outcome [12] | outcome [13] | outcome [14] | outcome [15] | caspase-3 activation [16] -3.6% | Potency [17] | outcome [18] | max response [19] -12.1% | max response [20] -4.78%

ClC(Cl)(Cl)c1ccccc1
inactive: Potency [1] > 92 µM | Potency [2] > 92 µM | outcome [3] | activity change, negative = cytotoxicity [4] -19.1% and -4.39% | Potency [5] | Potency [6] | activity change, negative = cytotoxicity [7] -4.93% and -2.74% | outcome [8] | caspase-3 activation [9] 18.2% and -0.502% | outcome [10] | outcome [11] | outcome [12] | outcome [13] | outcome [14] | outcome [15] | caspase-3 activation [16] -0.73% and -1.88% | Potency [17] | outcome [18] | max response [19] -1.54% and 10.3% | max response [20] -4.96% and -3.96%

C=CC(=O)OCC
inactive: Potency [1] > 92 µM | Potency [2] > 92 µM | outcome [3] | activity change, negative = cytotoxicity [4] -21.9% | Potency [5] | Potency [6] | activity change, negative = cytotoxicity [7] 0.0849% | outcome [8] | caspase-3 activation [9] -0.667% | outcome [10] | outcome [11] | outcome [12] | outcome [13] | outcome [14] | outcome [15] | caspase-3 activation [16] -1.92% | Potency [17] | outcome [18] | max response [19] -9.08% | max response [20] -0.244%

Oc1ccc(Cl)cc1Cl
inactive: Potency [1] > 92 µM | Potency [2] > 92 µM | outcome [3] | activity change, negative = cytotoxicity [4] -8.01% | Potency [5] | Potency [6] | activity change, negative = cytotoxicity [7] -7.07% | outcome [8] | caspase-3 activation [9] 3.55% | outcome [10] | outcome [11] | outcome [12] | outcome [13] | outcome [14] | outcome [15] | caspase-3 activation [16] -0.627% | Potency [17] | outcome [18] | max response [19] -19.8% and -1.01% | max response [20] 3.78% and -2.5%

CCSC(=O)Cl
inactive: Potency [1] > 92 µM | Potency [2] > 92 µM | activity change, negative = cytotoxicity [4] -9.03% | Potency [5] | Potency [6] | activity change, negative = cytotoxicity [7] -4.42% | outcome [8] | caspase-3 activation [9] -0.54% | outcome [10] | outcome [11] | outcome [12] | outcome [13] | outcome [14] | outcome [15] | caspase-3 activation [16] -2.14% | Potency [17] | outcome [18] | max response [19] 0.254% | max response [20] -2.01%

CCCCCCCC(=O)Cl
inactive: Potency [1] > 92 µM | Potency [2] > 92 µM | outcome [3] | activity change, negative = cytotoxicity [4] 5.37% | Potency [5] | Potency [6] | activity change, negative = cytotoxicity [7] -1.44% | outcome [8] | caspase-3 activation [9] -0.927% | outcome [10] | outcome [11] | outcome [12] | outcome [13] | outcome [14] | outcome [15] | caspase-3 activation [16] -0.621% | Potency [17] | outcome [18] | max response [19] 7.34% | max response [20] -11%
